# Target: Casein kinase I isoform alpha (Homo sapiens) (UniProt P48729)
# Conditions: at 0.1 µM
# Casein kinase I isoform alpha (Homo sapiens), sequence (P48729 2-337 limits assumed): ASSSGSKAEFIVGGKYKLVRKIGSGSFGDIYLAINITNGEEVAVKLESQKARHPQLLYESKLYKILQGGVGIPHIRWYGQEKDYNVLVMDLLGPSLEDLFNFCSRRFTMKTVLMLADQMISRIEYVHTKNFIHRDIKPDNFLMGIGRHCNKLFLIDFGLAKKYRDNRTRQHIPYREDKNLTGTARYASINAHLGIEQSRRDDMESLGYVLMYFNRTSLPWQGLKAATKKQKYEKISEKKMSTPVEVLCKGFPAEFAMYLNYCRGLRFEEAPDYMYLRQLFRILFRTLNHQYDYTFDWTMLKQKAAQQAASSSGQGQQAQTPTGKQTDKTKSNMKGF
row,SMILES,inhibition
1,COc1cc(/C=N/Nc2ncnc3[nH]ncc23)ccc1O,3.78%
2,COc1cc(Nc2nccc(Nc3ccc4c(C)n[nH]c4c3)n2)cc(OC)c1OC,0.44%
3,COc1cc2c(cc1Nc1nc(Nc3ccsc3C(N)=O)c3cc[nH]c3n1)N(C(=O)CN(C)C)CCC2(C)C,4.27%
4,CCn1c(-c2nonc2N)nc2c(C#CC(C)(C)O)nc(OC[C@H](N)c3ccccc3)cc21,2.03%
5,COC(=O)Nc1nc2ccc(S(=O)(=O)c3ccc(NC(=O)Nc4cc(C(F)(F)F)ccc4F)cc3)cc2[nH]1,2.65%
6,N#Cc1c(NC(=O)c2ccc(F)cc2)sc2c1CCCC2,-0.68%
7,CCn1c(-c2nonc2N)nc2c(C#CC(C)(C)O)ncc(OC3CCNCC3)c21,2.3%
8,CCn1c(-c2nonc2N)nc2cnc(Oc3cccc(NC(=O)c4ccc(N(C)C)cc4)c3)cc21,2.09%
9,Fc1cccc(COc2ccc(Nc3ncnc4sc(-c5ccco5)cc34)cc2Cl)c1,3.24%
10,O=S(=O)(CCNCc1ccc(-c2ccc3ncnc(Nc4ccc(OCc5cccc(F)c5)c(Cl)c4)c3c2)o1)c1ccccc1,4.43%
11,COc1cccc(-n2ncc3c(N/N=C/c4ccc(F)cc4)ncnc32)c1,4.03%
12,NC(=O)c1sc(-n2cnc3ccc(C(F)(F)F)cc32)cc1OCc1ccccc1Br,0.93%
13,NS(=O)(=O)c1ccc(N/N=C2\C(=O)Nc3ccc4ncccc4c32)cc1,4.04%
14,c1ccc(-c2nc3n(c2-c2ccc4c(c2)OCO4)CCC3)nc1,22.2%
15,CCNC(=O)O[C@H]1CN[C@H](C#Cc2cc3ncnc(Nc4ccc(OCc5cccc(F)c5)c(Cl)c4)c3s2)C1,1.8%
16,COc1ccc(-c2cc(-c3c[nH]nc3-c3ccccn3)ccn2)cc1,3.31%
17,Nc1nc(-c2cccc(Cl)c2)c(-c2ccc3ncccc3n2)s1,1.48%

row,SMILES,inhibition
1,Clc1ccc(-c2nn3ncccc3c2-c2ccnc(Nc3ccccc3)n2)cc1,5.52%
2,CCN1CCC(CC(=O)Nc2n[nH]c3nnc(-c4cccc(F)c4F)cc23)CC1,0.5%
3,CN1CCC(n2cnc(-c3ccc(F)cc3)c2-c2ccnc(N)n2)CC1,30.1%
4,CNC(=O)c1cncc(/C=C/c2ccccc2Cl)c1,0.76%
5,CC(C)COC(=O)c1ccc2c(c1)/C(=C/Nc1ccc(S(N)(=O)=O)cc1)C(=O)N2,-2%
6,CCN(CC)S(=O)(=O)c1ccc(OC)c(Nc2ncc(-c3ccccc3)o2)c1,1.13%
7,COc1ccc(-c2oc3ncnc(N)c3c2-c2ccc(NC(=O)Nc3cc(C(F)(F)F)ccc3F)cc2)cc1,3.27%
8,COc1ccc(CNC(=O)c2ccc(-c3cc(-c4nnc(C)o4)ccc3C)cc2)cc1,-0.51%
9,CC(C)(CO)CNC(=O)c1ccc2c(c1)/C(=N/Nc1ccc(S(N)(=O)=O)cc1)C(=O)N2,-1.33%
10,Cc1cccc2c1NC(=O)/C2=N\Nc1ccc(S(N)(=O)=O)cc1,1.01%
11,Cc1ccc2c(-c3ccnc(Nc4ccccc4)n3)c(-c3ccc(F)cc3)nn2n1,33.6%
12,CNC(=O)c1cccc(C#Cc2cncnc2Nc2ccc(OCc3cccc(F)c3)c(Cl)c2)c1,-4.8%
13,c1cc(-c2cnn3nc(N4CCOCC4)ccc23)nc(NC2CC2)n1,5.43%
14,FC(F)(F)c1cccc(-c2nn3ncccc3c2-c2ccnc(Nc3ccc4c(c3)OCCO4)n2)c1,1.53%
15,CC1=C(C(=O)Nc2cc(Cl)c3[nH]ncc3c2)C(c2ccc(C(F)(F)F)cc2)CC(=O)N1 (stereo not drawn),1.86%
16,COc1cc(N2CCN(C(C)C)CC2)ccc1Nc1nc(Nc2ccc(F)cc2C(N)=O)c2cc[nH]c2n1,12.4%
17,O=C(Nc1n[nH]c2cc(-c3ccc(F)cc3)ccc12)C1CC1,2.37%

# Target: Casein kinase I isoform alpha (Homo sapiens) (UniProt P48729)
# Conditions: at 1 µM
row,SMILES,inhibition
1,COc1cc(/C=N/Nc2ncnc3[nH]ncc23)ccc1O,13.7%
2,COc1cc(Nc2nccc(Nc3ccc4c(C)n[nH]c4c3)n2)cc(OC)c1OC,0.47%
3,COc1cc2c(cc1Nc1nc(Nc3ccsc3C(N)=O)c3cc[nH]c3n1)N(C(=O)CN(C)C)CCC2(C)C,14.9%
4,CCn1c(-c2nonc2N)nc2c(C#CC(C)(C)O)nc(OC[C@H](N)c3ccccc3)cc21,11.4%
5,COC(=O)Nc1nc2ccc(S(=O)(=O)c3ccc(NC(=O)Nc4cc(C(F)(F)F)ccc4F)cc3)cc2[nH]1,5.12%
6,N#Cc1c(NC(=O)c2ccc(F)cc2)sc2c1CCCC2,1.93%
7,CCn1c(-c2nonc2N)nc2c(C#CC(C)(C)O)ncc(OC3CCNCC3)c21,8.85%
8,CCn1c(-c2nonc2N)nc2cnc(Oc3cccc(NC(=O)c4ccc(N(C)C)cc4)c3)cc21,7.22%
9,Fc1cccc(COc2ccc(Nc3ncnc4sc(-c5ccco5)cc34)cc2Cl)c1,3.14%
10,O=S(=O)(CCNCc1ccc(-c2ccc3ncnc(Nc4ccc(OCc5cccc(F)c5)c(Cl)c4)c3c2)o1)c1ccccc1,6.02%
11,COc1cccc(-n2ncc3c(N/N=C/c4ccc(F)cc4)ncnc32)c1,4.98%
12,NC(=O)c1sc(-n2cnc3ccc(C(F)(F)F)cc32)cc1OCc1ccccc1Br,2.88%
13,NS(=O)(=O)c1ccc(N/N=C2\C(=O)Nc3ccc4ncccc4c32)cc1,21.3%
14,c1ccc(-c2nc3n(c2-c2ccc4c(c2)OCO4)CCC3)nc1,60.1%
15,CCNC(=O)O[C@H]1CN[C@H](C#Cc2cc3ncnc(Nc4ccc(OCc5cccc(F)c5)c(Cl)c4)c3s2)C1,1.43%
16,COc1ccc(-c2cc(-c3c[nH]nc3-c3ccccn3)ccn2)cc1,11.5%
17,Nc1nc(-c2cccc(Cl)c2)c(-c2ccc3ncccc3n2)s1,5.89%

row,SMILES,inhibition
1,Clc1ccc(-c2nn3ncccc3c2-c2ccnc(Nc3ccccc3)n2)cc1,39.6%
2,CCN1CCC(CC(=O)Nc2n[nH]c3nnc(-c4cccc(F)c4F)cc23)CC1,-1.29%
3,CN1CCC(n2cnc(-c3ccc(F)cc3)c2-c2ccnc(N)n2)CC1,73.1%
4,CNC(=O)c1cncc(/C=C/c2ccccc2Cl)c1,-0.31%
5,CC(C)COC(=O)c1ccc2c(c1)/C(=C/Nc1ccc(S(N)(=O)=O)cc1)C(=O)N2,1.61%
6,CCN(CC)S(=O)(=O)c1ccc(OC)c(Nc2ncc(-c3ccccc3)o2)c1,1.02%
7,COc1ccc(-c2oc3ncnc(N)c3c2-c2ccc(NC(=O)Nc3cc(C(F)(F)F)ccc3F)cc2)cc1,3.17%
8,COc1ccc(CNC(=O)c2ccc(-c3cc(-c4nnc(C)o4)ccc3C)cc2)cc1,2.48%
9,CC(C)(CO)CNC(=O)c1ccc2c(c1)/C(=N/Nc1ccc(S(N)(=O)=O)cc1)C(=O)N2,7.84%
10,Cc1cccc2c1NC(=O)/C2=N\Nc1ccc(S(N)(=O)=O)cc1,4.19%
11,Cc1ccc2c(-c3ccnc(Nc4ccccc4)n3)c(-c3ccc(F)cc3)nn2n1,70.7%
12,CNC(=O)c1cccc(C#Cc2cncnc2Nc2ccc(OCc3cccc(F)c3)c(Cl)c2)c1,0.1%
13,c1cc(-c2cnn3nc(N4CCOCC4)ccc23)nc(NC2CC2)n1,15.8%
14,FC(F)(F)c1cccc(-c2nn3ncccc3c2-c2ccnc(Nc3ccc4c(c3)OCCO4)n2)c1,4.39%
15,CC1=C(C(=O)Nc2cc(Cl)c3[nH]ncc3c2)C(c2ccc(C(F)(F)F)cc2)CC(=O)N1 (stereo not drawn),2.49%
16,COc1cc(N2CCN(C(C)C)CC2)ccc1Nc1nc(Nc2ccc(F)cc2C(N)=O)c2cc[nH]c2n1,58.3%
17,O=C(Nc1n[nH]c2cc(-c3ccc(F)cc3)ccc12)C1CC1,7.14%
